This is part of a sample that, as a whole, favours compounds with a hit. Of some 83,000 tested, about 20% had one in any assay.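 Method: cells in 96-well plates; compound added at one concentration; 48 h incubation; percent growth measured; values under 10 scored active.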 Values without a mark were called inactive. Activity calls are given as the source filed them.
Assays:
Experiment in all cases: NCI-60 one-dose screen, 48 h (100 = growth as untreated, 0 = no growth, -100 = all killed)
Conditions in all cases: 10 µM unless noted
NCI-H23 lung = test system: NCI-H23 lung
NCI-H226 lung = test system: NCI-H226 lung
HOP-62 NSCLC = test system: HOP-62 NSCLC
NCI-H460 lung = test system: NCI-H460 lung
NCI-H522 lung = test system: NCI-H522 lung
A549/ATCC NSCLC = test system: A549/ATCC NSCLC
786-0 renal = test system: 786-0 renal
COLO 205 colon = test system: COLO 205 colon
HOP-92 NSCLC = test system: HOP-92 NSCLC
NCI-H322M lung = test system: NCI-H322M lung

Row | SMILES | growth (NCI-H23 lung) | growth (NCI-H226 lung) [%] | growth (HOP-62 NSCLC) | growth (NCI-H460 lung) | growth (NCI-H522 lung) | growth (A549/ATCC NSCLC) | growth (786-0 renal) | growth (COLO 205 colon) | growth (HOP-92 NSCLC) | growth (NCI-H322M lung)
1 | O=C1CSC(c2cn(-c3ccccc3)nc2-c2ccc(Cl)cc2)N1c1ccccc1 (stereo not drawn) | 96.9% | 98.4 | 99.6% | 111% | 95.7% | 98.1% | 106% | 120% |  | 
2 | Cc1c(C(=O)/C=C/c2ccc(Cl)cc2)nnn1-c1ccc2oc(=O)ccc2c1 | 92.9% | 85.4 | 107% | 102% | 88.8% | 103% | 101% |  | 79.4% | 
3 | COc1ccc(N2CCN(C3=C(Cl)C(=O)c4ncccc4C3=O)CC2)cc1 | 55.9% | 94 | 85.4% | 52.7% | -9.71% (active) | 96% | 107% | 30.5% |  | 97.2%
4 | O=C(/C=C/c1ccccc1Cl)Nc1ncc(Cc2cc(Cl)ccc2Cl)s1 | 50.9% | 39.4 | 22% | 8.08% (active) | 12.3% | 40% | 33.3% | 5.37% (active) | 35.4% | 
5 | C=C(C)[C@@H]1CC[C@]2(C(=O)N3CCN(C)CC3)CC[C@]3(C)[C@H](CC[C@@H]4[C@@]5(C)CC[C@H](OP(=O)(OCC)OCC)C(C)(C)[C@@H]5CC[C@]43C)[C@@H]12 | 83.1% | 75.8 | 96.2% | 91.3% | 81.7% | 75.6% | 70.3% | 90.8% | 63.8% | 
6 | Cc1ccc2c(n1)C(=O)C(Cl)=C(Nc1ccc(C(C)C)cc1)C2=O | -56.9% (active) | 61.4 | 126% | 79.7% | -13.7% (active) | 67.8% | 75.6% | 111% |  | 
7 | COc1ccc(-c2cc(-c3ccc(N4CCOCC4)cc3)n3c(n2)nc2ccccc23)cc1OC | 98% | 85.7 | 94.8% | 86.3% | 87.7% | 82.5% | 84.7% | 108% | -4.32% (active) | 
8 | C#C[C@]1(O)CC[C@H]2[C@@H]3CC=C4c5sc(Nc6cc(C)cc(C)c6)nc5CC[C@]4(C)[C@H]3CC[C@@]21C | 14.8% | 38.6 | 20.5% | 12.2% | 42.7% | 21.1% | -31.2% (active) | -13.3% (active) | 31.4% | 
9 | CN1CCN(c2ccc(Nc3nc(NCCCNS(=O)(=O)c4cccc5ccccc45)c4sccc4n3)cc2)CC1 | 30.4% | 86 | 25.6% | -14% (active) | -81.1% (active) | -9.22% (active) | -82.1% (active) | -74.1% (active) | -43.6% (active) | 
10 | NCCNC(=O)c1cccc(COc2ccccc2NC(=O)c2cc(Br)c(Br)[nH]2)c1 | 84.1% | 95.4 | 105% | 99.4% | 93.2% | 96.7% | 78.9% |  | 107% | 
11 | C/C(=N\NC(=O)Nc1ccccc1)c1nnn(-c2ccc([N+](=O)[O-])cc2)c1C | 94.7% | 100 | 111% | 108% | 99.9% | 107% | 102% | 112% |  | 
12 | CCC(=C(c1ccc(OCCN(C)C)cc1)c1ccc(OCCN(C)C)cc1)c1ccc(Cl)cc1 | 21.9% |  | -65.7% (active) | -64.8% (active) | -48.3% (active) | -72.3% (active) | -80.7% (active) | -67.3% (active) | -5.13% (active) | 5.04% (active)
